The target of assay [1] is Thyrotropin-releasing hormone receptor (Homo sapiens) (UniProt P34981). Put plainly: qHTS assay to identify small molecule agonists of the thyrotropin-releasing hormone receptor (TRHR) signaling pathway (AID 1346891; calls by dose curve;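 also: HEK293 cells expressing TRHR with calcium dye readout; series mostly up to about 58 µM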). In short, it runs like this: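 Kinetic fluorescence (3 min, 1 s intervals) reported intracellular calcium after compound transfer onto TRHR-Hek293 cells pre-loaded with dye for 2 h at 37 °C.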
Chain of Thyrotropin-releasing hormone receptor (Homo sapiens) (P34981 whole entry, looked up): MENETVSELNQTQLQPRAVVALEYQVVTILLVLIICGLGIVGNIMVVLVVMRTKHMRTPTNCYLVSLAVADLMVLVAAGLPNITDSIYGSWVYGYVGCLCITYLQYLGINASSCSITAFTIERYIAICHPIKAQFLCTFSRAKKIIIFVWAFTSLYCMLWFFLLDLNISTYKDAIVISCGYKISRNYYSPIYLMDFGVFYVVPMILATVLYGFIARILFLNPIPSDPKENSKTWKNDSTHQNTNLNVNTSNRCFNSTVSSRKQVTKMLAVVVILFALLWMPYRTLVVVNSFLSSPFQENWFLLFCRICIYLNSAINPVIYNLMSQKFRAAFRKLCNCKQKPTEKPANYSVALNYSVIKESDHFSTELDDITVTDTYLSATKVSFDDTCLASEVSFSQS

The nature of assay [2]: Caspase-3/7 induction in HepG2 cells by small molecules, qHTS assay (AID 1346978). Also: nearly all actives have a fitted effect of over 15% in size. A digest of the protocol:
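Wild-type HepG2 cells, 2,000/well, settled 5 hr at 37 C and 5% CO2, then compound-treated for 17 hr; caspase-3/7 activity read by luminescent Caspase-Glo 3/7 after 30 min at room temperature.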

Assay [3] in a line: Caspase-3/7 induction in CHO-K1 cells by small molecules, qHTS assay (AID 1346980). Also: nearly all actives have a fitted effect of over 15% in size. In short, it runs like this: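 Wild-type CHO-K1 cells exposed to compounds for 17hr at 37 C, 5% CO2. Caspase-3/7 activity then measured by Caspase-Glo 3/7 luminescence after 30min at room temperature.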
Assay [4] in a line: Caspase-3/7 induction in HepG2 cells by small molecules, qHTS cell viability counter screen (AID 1346981). Also: nearly all actives have a fitted effect of over 30% in size. Also: potency is read from the fitted curve at half-maximal effect. As to activity change, negative = cytotoxicity: series mostly up to about 92 µM. A digest of the protocol:
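Wild-type HepG2 cells (2,000/well) were allowed to settle for 5 hr at 37 C, 5% CO2, then dosed with compounds in DMSO by pin transfer. After 16 hr at 37 C, CellTiter-Fluor was added and fluorescence read 1 hr later.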

For assay [5], the target named is Cytochrome P450 2D6 (Homo sapiens) (UniProt P10635). Put plainly: Cytochrome P450 Family 2 Subfamily D Member 6 (CYP2D6) small molecule antagonists: luciferase reporter qHTS assay (AID 1671196). Also: nearly all actives have a fitted effect of over 50% in size. Also: potency is read from the fitted curve at half-maximal effect. As to activity change, negative = inhibition: series mostly up to about 120 µM. In short, it runs like this:
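CYP2D6 enzyme–substrate mix was held with compound for 10 min at room temperature, then NADPH regeneration solution was added and the reaction ran 1 h at room temperature. Luciferin product was detected by luminescence after 20 min with detection reagent.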

The target in assay [6] is Cytochrome P450 2C19 (Homo sapiens) (UniProt P33261). The assay can be described thus: Cytochrome P450 Family 2 Subfamily C Member 19 (CYP2C19) small molecule antagonists: luciferase reporter qHTS assay (AID 1671197). Also: nearly all actives have a fitted effect of over 65% in size. Also: potency is read from the fitted curve at half-maximal effect. As to activity change, negative = inhibition: series mostly up to about 120 µM. A digest of the protocol:
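Enzyme-substrate mix with proluciferin substrate (P450-Glo CYP2C19 system) preincubated with compounds 10 min at room temperature; NADPH regeneration solution added, 37C for 1 h; detection reagent stops reaction, luminescence read after 20 min. Ketoconazole positive control.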

The target in assay [7] is Cytochrome P450 2C9 (Homo sapiens) (UniProt P11712). Put plainly: Cytochrome P450 Family 2 Subfamily C Member 9 (CYP2C9) small molecule antagonists: luciferase reporter qHTS assay (AID 1671198). Also: nearly all actives have a fitted effect of over 50% in size. Also: potency is read from the fitted curve at half-maximal effect. As to activity change, negative = inhibition: series mostly up to about 120 µM. In short, it runs like this:
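P450-Glo proluciferin substrate with CYP2C9 enzyme; 10 min RT preincubation, then NADPH regeneration 1 h at 37C; luciferin detection reagent 20 min RT, luminescence in relative luminescence units.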

Assay [8] addresses Cytochrome P450 1A2 (Homo sapiens) (UniProt P05177). The assay can be described thus: Cytochrome P450 Family 1 Subfamily A Member 2 (CYP1A2) small molecule antagonists: luciferase reporter qHTS assay (AID 1671199). Also: nearly all actives have a fitted effect of over 50% in size. Also: potency is read from the fitted curve at half-maximal effect. As to activity change, negative = inhibition: series mostly up to about 120 µM. A digest of the protocol: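 Human CYP1A2 activity measured with a P450-Glo proluciferin substrate; compounds in DMSO preincubated 10 min at room temperature with enzyme-substrate mix, then NADPH regeneration system added for 1 h. Luciferin detection reagent, 20 min, luminescence read.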

Assay [9] deals with Voltage-gated inwardly rectifying potassium channel KCNH2 (Homo sapiens) (UniProt Q12809). The assay can be described thus: Human Ether-a-go-go-Related Gene (hERG) channel small molecule antagonists: fluorescence cell-based qHTS assay (AID 1671200).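 Also: hERG-expressing U2OS cells given a thallium stimulus after FluxOR II dye loading; series mostly up to about 77 µM; nearly all actives have a fitted effect of over 50% in size.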 In short, it runs like this:
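First, 1000 cells per well are seeded and cultured overnight at 37 C. Next, FluxOR II dye is loaded for 1 h at room temperature, protected from light. After 10 more minutes, stimulus is added and fluorescence is read.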

In assay [10] the target is Cytochrome P450 3A4 (Homo sapiens) (UniProt P08684). The assay can be described thus: Cytochrome P450 Family 3 Subfamily A Member 4 (CYP3A4) small molecule antagonists: luciferase reporter qHTS assay (AID 1671201). Also: nearly all actives have a fitted effect of over 50% in size. Also: potency is read from the fitted curve at half-maximal effect. As to activity change, negative = inhibition: series mostly up to about 120 µM. In short, it runs like this:
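Enzyme and proluciferin substrate are mixed with test chemicals for 10 min, then NADPH regeneration system drives turnover for 1 h at room temperature. A detection reagent halts the reaction; luminescence after 20 min gives relative activity.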

The nature of assay [11]: Human pregnane X receptor (PXR) small molecule agonists, qHTS cell viability counter screen (AID 1346977). Also: nearly all actives have a fitted effect of over 50% in size. In short, it runs like this: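 HepG2 cells stably carrying the PXR-Luc reporter are cultured with 5% charcoal-stripped FBS and treated with compounds for 24hr. CellTiter-Fluor is added at 23hr and fluorescence is read after 1hr.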
The nature of assay [12]: Caspase-3/7 induction in CHO-K1 cells by small molecules, qHTS cell viability counter screen (AID 1346979). Also: nearly all actives have a fitted effect of over 35% in size. A digest of the protocol:
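Seeding: 1,500 CHO-K1 cells/well. Rest: 5hr, 37C. Treatment: compounds in DMSO, 16hr. Read: CellTiter-Fluor, 1hr, fluorescence.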

In assay [13] the target is Nuclear receptor subfamily 1 group I member 2 (Rattus norvegicus) (UniProt Q9R1A7). The assay can be described thus: Rat pregnane X receptor (rPXR) activation by small molecules, qHTS assay (AID 1346983). Also: nearly all actives have a fitted effect of over 20% in size. As to conditions: rPXR luciferase reporter cells, One-Glo luminescence, 24 h; max activation: hits give high values. A digest of the protocol:
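Cell-based rPXR activation assay: rPXR cells, 2,000 per well, rested 5hr at 37 C, then exposed to compounds in DMSO for 24 hr at 37 C. Luciferase activity read by One-Glo luminescence after 30 min at room temperature.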

Assay [14] concerns the target Nuclear receptor subfamily 1 group I member 2 (Homo sapiens) (UniProt O75469). Put plainly: Human pregnane X receptor (PXR) small molecule agonists, qHTS assay (AID 1346982). Also: nearly all actives have a fitted effect of over 35% in size. In short, it runs like this:
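PXR-Luc HepG2 cells (CYP3A4 promoter-driven luciferase) were seeded in medium with 5% charcoal-stripped FBS, left 5 hr at 37 C, then exposed to compounds in DMSO for 24 hr. Luminescence was read after ONE-Glo addition.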

Assay [15] shares this target. Put plainly: Human pregnane X receptor (PXR) activation by small molecules, qHTS assay (AID 1346985). Also: nearly all actives have a fitted effect of over 40% in size. A digest of the protocol: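 DPX-2 cells (HepG2 co-transfected with a PXR response element and a CYP3A4-promoter luciferase construct) were seeded at 2,000 per well, rested 5 hr at 37C, then exposed to DMSO-dissolved compounds for 24 hr. Activation was read as luciferase luminescence.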

The structures appear in SMILES notation. Values joined by “and” are separate entries in the source; they are usually repeats but may differ in a detail not shown here. Equal entries are not always repeated. A number with no mark means an inactive call. Inconclusive results are not listed. Active and inactive are the calls of the source. Unless noted, calls follow the shape of the dose curve; as a rule, active = well fitted curve in the direction sought with a large enough effect in the repeat runs; inconclusive = weak or mixed curves; inactive = no such curve, though single readings can be large; an effect the other way counts as inactive or inconclusive.
% is scaled to controls: 0 for no effect and ±100 for the full control effect.

Chain of Nuclear receptor subfamily 1 group I member 2 (Homo sapiens) (O75469 whole entry, looked up): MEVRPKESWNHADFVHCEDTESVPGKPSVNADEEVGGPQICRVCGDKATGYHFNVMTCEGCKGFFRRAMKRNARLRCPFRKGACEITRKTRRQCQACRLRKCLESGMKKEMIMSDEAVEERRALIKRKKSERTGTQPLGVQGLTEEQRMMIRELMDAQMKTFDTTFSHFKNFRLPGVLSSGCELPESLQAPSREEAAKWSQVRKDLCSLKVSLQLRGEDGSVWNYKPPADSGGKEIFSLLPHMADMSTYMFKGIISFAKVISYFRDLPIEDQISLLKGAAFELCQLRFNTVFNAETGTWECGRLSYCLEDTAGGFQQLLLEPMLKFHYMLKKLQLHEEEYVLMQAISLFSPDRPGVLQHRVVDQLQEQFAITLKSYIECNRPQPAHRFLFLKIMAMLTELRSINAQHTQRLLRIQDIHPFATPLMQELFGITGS
Chain of Cytochrome P450 1A2 (Homo sapiens) (P05177 whole entry, looked up): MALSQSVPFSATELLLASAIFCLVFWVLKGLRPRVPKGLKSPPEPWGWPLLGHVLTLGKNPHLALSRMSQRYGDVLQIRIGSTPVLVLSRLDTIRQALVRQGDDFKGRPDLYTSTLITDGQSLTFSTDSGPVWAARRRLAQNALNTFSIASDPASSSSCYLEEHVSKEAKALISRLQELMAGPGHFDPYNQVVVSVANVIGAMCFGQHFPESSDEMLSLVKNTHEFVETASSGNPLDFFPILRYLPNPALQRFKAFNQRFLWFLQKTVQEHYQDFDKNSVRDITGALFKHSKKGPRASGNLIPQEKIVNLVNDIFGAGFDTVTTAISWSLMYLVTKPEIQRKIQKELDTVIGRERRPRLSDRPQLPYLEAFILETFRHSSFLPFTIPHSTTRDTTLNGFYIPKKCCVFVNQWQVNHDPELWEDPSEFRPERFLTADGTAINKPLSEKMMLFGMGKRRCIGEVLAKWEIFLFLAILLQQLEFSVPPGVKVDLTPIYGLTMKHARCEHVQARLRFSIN
Chain of Voltage-gated inwardly rectifying potassium channel KCNH2 (Homo sapiens) (Q12809 whole entry, looked up): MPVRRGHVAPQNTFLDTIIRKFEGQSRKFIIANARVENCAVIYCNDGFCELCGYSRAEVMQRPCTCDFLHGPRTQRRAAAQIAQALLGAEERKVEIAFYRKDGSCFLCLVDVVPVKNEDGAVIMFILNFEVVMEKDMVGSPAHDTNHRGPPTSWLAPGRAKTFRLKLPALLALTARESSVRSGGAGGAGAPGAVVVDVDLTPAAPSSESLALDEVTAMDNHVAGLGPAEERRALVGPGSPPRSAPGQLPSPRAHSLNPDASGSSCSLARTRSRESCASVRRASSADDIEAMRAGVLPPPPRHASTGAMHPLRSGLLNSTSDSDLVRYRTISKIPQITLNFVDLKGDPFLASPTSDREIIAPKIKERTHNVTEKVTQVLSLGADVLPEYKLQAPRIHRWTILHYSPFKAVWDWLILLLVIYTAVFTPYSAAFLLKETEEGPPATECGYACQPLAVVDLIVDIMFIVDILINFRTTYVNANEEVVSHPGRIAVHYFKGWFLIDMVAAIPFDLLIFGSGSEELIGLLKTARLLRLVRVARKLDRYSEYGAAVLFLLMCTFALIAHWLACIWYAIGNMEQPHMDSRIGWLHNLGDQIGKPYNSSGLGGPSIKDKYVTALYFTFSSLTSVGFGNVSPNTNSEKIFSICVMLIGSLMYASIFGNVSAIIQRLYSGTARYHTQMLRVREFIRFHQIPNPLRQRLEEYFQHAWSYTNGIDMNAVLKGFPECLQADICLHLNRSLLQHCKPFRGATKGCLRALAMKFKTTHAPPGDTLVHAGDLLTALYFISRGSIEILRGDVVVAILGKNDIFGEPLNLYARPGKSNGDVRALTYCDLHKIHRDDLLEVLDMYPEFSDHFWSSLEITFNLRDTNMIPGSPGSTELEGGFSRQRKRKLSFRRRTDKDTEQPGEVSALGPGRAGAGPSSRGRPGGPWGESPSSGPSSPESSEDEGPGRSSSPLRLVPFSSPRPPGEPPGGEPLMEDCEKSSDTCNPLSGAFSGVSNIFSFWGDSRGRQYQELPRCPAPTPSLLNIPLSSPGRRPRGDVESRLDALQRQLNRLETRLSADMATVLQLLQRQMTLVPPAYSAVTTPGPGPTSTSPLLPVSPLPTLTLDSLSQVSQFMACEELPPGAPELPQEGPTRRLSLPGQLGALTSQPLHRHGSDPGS
Chain of Cytochrome P450 3A4 (Homo sapiens) (P08684 whole entry, looked up): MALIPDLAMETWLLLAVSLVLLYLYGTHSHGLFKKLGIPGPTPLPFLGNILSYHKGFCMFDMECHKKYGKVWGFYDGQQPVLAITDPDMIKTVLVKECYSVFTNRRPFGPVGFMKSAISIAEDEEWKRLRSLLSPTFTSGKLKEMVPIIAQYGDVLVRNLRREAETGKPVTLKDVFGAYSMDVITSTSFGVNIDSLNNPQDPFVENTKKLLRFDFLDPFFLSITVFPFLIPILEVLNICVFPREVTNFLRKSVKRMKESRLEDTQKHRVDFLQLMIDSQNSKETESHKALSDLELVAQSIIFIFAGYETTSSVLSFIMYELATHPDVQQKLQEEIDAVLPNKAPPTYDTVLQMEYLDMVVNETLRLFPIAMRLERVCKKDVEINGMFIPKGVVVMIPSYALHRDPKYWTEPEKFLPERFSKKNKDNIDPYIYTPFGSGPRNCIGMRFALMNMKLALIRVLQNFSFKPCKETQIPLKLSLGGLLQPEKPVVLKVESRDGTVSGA
Chain of Cytochrome P450 2C19 (Homo sapiens) (P33261 whole entry, looked up): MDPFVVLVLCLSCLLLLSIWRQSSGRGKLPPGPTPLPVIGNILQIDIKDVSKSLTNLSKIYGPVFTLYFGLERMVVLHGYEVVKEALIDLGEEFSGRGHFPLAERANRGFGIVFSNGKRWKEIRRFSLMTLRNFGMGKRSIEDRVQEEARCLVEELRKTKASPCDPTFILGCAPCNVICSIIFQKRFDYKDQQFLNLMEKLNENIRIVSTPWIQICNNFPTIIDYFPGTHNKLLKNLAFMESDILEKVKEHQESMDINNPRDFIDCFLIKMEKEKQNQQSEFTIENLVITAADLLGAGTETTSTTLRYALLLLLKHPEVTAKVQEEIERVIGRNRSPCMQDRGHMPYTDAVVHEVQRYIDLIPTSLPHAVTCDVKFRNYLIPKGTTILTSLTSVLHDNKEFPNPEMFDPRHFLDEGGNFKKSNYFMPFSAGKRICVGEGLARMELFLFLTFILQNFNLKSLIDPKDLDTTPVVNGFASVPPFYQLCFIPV
Chain of Cytochrome P450 2C9 (Homo sapiens) (P11712 whole entry, looked up): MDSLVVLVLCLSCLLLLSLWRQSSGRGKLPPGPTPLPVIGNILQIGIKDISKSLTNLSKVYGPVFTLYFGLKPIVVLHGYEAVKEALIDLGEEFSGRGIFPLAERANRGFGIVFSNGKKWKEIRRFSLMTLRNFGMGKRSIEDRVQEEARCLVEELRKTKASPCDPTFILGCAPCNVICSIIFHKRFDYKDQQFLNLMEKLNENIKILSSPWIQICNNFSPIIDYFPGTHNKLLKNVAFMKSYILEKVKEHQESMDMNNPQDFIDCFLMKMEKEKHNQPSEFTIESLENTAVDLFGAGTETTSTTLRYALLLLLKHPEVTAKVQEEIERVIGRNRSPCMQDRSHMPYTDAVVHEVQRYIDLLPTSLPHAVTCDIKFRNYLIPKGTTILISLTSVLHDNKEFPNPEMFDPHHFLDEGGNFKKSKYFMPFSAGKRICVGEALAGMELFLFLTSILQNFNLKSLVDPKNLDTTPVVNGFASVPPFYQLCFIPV
Chain of Cytochrome P450 2D6 (Homo sapiens) (P10635 whole entry, looked up): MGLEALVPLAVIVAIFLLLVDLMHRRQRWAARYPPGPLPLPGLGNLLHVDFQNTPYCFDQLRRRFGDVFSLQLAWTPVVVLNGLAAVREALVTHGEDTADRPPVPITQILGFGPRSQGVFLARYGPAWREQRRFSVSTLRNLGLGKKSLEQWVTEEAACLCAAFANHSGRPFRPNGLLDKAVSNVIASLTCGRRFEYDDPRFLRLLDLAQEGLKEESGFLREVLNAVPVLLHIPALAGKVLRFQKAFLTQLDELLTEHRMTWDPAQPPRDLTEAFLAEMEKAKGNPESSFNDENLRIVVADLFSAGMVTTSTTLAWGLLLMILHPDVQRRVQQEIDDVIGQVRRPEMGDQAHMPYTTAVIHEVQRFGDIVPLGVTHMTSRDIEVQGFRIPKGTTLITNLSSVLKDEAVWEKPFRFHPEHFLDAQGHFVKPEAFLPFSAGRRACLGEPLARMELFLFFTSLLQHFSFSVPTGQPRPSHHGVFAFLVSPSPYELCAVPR
Chain of Nuclear receptor subfamily 1 group I member 2 (Rattus norvegicus) (Q9R1A7 whole entry, looked up): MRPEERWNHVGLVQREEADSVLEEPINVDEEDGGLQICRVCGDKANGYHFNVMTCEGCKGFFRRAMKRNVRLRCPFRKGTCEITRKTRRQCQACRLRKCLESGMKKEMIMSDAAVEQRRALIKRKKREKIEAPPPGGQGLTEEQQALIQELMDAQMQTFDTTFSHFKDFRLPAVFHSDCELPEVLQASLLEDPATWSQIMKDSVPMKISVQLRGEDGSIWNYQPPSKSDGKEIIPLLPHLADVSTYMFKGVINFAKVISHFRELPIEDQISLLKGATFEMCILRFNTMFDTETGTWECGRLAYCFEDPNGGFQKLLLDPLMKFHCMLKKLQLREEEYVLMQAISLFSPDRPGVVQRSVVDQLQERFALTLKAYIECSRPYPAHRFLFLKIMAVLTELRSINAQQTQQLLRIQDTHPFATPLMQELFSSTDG

For `O=[N+]([O-])c1ccc2ncccc2c1`, the outcome in assay [1] and in [3] was inactive. Also, the Potency entry in assay [2], in assay [4], in assay [7], in [9] and in assay [10] was “inactive” in each case. Also, the Potency is 31.8 µM (active) in assay [5], 40 µM (active) in [6] and 1.59 µM (active) in assay [8].

For `Nc1ccn([C@H]2CS[C@@H](CO)O2)c(=O)n1`, the Potency result in [11], in assay [2], in assay [12], in assay [5], in [6] and in assay [7] was “inactive” each time. Moreover, the Potency result in assay [8] and in assay [9] was “inactive” in each case. The outcome in assay [3] was inactive. Besides, the max activation in [13] is -3.24% and -0.136%.

As to `COc1cc(NCc2ccc3nc(N)nc(N)c3c2C)cc(OC)c1OC`, the outcome in assay [1] and in [3] was inactive. The Potency in assay [4] is 26.6 µM (active); in [5] it was 13.8 µM (active); in [6], 9.77 µM (active); in assay [7] it was 15.5 µM (active); in assay [8], 7.76 µM (active). Besides, the Potency result in assay [14], in assay [15] and in assay [9] was “inactive” throughout. The max activation in assay [13] was -10.1%.

As for `CC/C=C\C/C=C\C/C=C\CCCCCCCC(=O)OCC`, in assay [1], the result was inactive. In addition, the Potency entry in assay [2], in assay [4] and in assay [9] was “inactive” in each case. For the same compound, the figures for the Potency in assay [6], in [7] and in [10] were 64.8 µM (active), 40.9 µM (active) and 72.7 µM (active), respectively.

For the compound `CC(C)(C)NCC(O)COc1cccc2c1C[C@H](O)[C@H](O)C2` (stereo partly drawn), the Potency result in [11], in assay [2], in assay [12], in assay [4], in assay [14] and in assay [15] was “inactive” each time. Moreover, the Potency entry in assay [5], in assay [6], in [9] and in [10] was “inactive” in each case. For the same compound, the call in [3] was inactive. In [13], the max activation was -1.94%.

Turning to `C=CC(=O)O`, the Potency entry in [11], in [2], in assay [12], in assay [4], in assay [14] and in assay [15] was “inactive” throughout. Moreover, the Potency entry in [5], in [8], in [9] and in assay [10] was “inactive” in each case. In addition, the outcome in assay [3] was inactive. Also, in assay [13], the max activation was -1.96%.

Regarding `CCC(CO)(CO)[N+](=O)[O-]`, the Potency entry in assay [11], in assay [2], in assay [12], in assay [4], in assay [14] and in assay [5] was “inactive” in each case. Besides, the Potency entry in assay [6], in assay [8], in assay [9] and in [10] was “inactive” each time. The call in [3] was inactive.

For `CCOC(=O)c1ccc(NC(=O)CN2CCCCC2)cc1`, the Potency result in assay [11], in [2], in [12], in assay [4], in assay [6] and in assay [9] was “inactive” throughout. Besides, the Potency result in assay [10] is “inactive”. For the same compound, the result in assay [3] was inactive. In addition, the Potency in [5] is 17.4 µM (active); in [8], 32.3 µM (active).

In the case of `COc1cc(NC(C)CCCN)c2ncccc2c1` (stereo not drawn), the compound was called inactive in assay [1] and in [3]. For the same compound, the Potency result in [12], in [4], in [14], in [15] and in assay [9] was “inactive” throughout. Moreover, the max activation in assay [13] was -6.86%.

For the compound `CCN(CC)CC(=O)Nc1c(C)cccc1C(=O)OC`, the Potency entry in assay [11], in assay [2], in assay [12], in assay [4], in [14] and in [7] was “inactive” in each case. The Potency result in assay [8] and in assay [9] was “inactive” in each case. Besides, in [3], the compound was called inactive. Further, the Potency in assay [5] was 38.9 µM (active).

For `COC1CCC=CO1` (stereo not drawn), the Potency entry in [11], in [2], in assay [12], in assay [4], in [14] and in [5] was “inactive” throughout. The Potency result in [6], in [7], in assay [8] and in assay [9] was “inactive” throughout. In addition, the outcome in assay [3] was inactive.

With `CNCc1ccc(NC(=O)c2c[nH]c3c2C(=O)CCC3)cc1`, the result in [1] was inactive. Further, the Potency entry in assay [2], in assay [12], in assay [4], in [5] and in assay [9] was “inactive” in each case. Also, the Potency in [8] was 31.7 µM (active).

`Cc1ccc(NC(=O)N(C)C)cc1NC(=O)N(C)C`: the outcome in assay [1] was inactive. Also, the Potency entry in assay [12], in assay [4], in assay [5], in [6] and in assay [9] was “inactive” throughout.

With `O=S(=O)(O)CO`, the compound was called inactive in assay [1] and in [3]. For the same compound, the Potency result in [4], in assay [14], in assay [5], in [9] and in assay [10] was “inactive” throughout. Besides, the Potency in [6] was 35.1 µM (active); in assay [8], 31.3 µM (active).

`CSCC[C@H](NC(=O)[C@H](Cc1c[nH]c2ccccc12)NC(=O)CCNC(=O)OC(C)(C)C)C(=O)N[C@@H](CC(=O)O)C(=O)N[C@@H](Cc1ccccc1)C(N)=O`: the Potency result in [11], in assay [2], in assay [12], in assay [4], in assay [14] and in assay [5] was “inactive” in each case. Besides, the Potency result in assay [6], in [7], in assay [8] and in [9] was “inactive” each time. Besides, the outcome in [3] was inactive.

As for `CCCCCCCCCCCCCCN(C)C`, the activation in [1] was 1.06% [at 11.8 µM]. Besides, in assay [2], the caspase activation is 1.09% [at 19 µM]. Besides, in [3], the caspase-3/7 activation was -1.58% [at 19 µM]. Besides, the activity change, negative = cytotoxicity in assay [4] was -7.71% [at 19 µM]. In addition, the activity change, negative = inhibition is -19.3% [at 23.6 µM] in assay [5], -0.651% [at 15.8 µM] in assay [9] and -11.1% [at 23.6 µM] in assay [10].

Turning to `CN=C(N)NC(=O)Nc1c(C)cccc1C`, the Potency result in assay [11], in assay [2], in assay [12], in [4], in assay [5] and in assay [7] was “inactive” each time. In addition, the Potency result in assay [8], in [9] and in [10] was “inactive” throughout. In [3], the compound was classed as inactive.

Take `CCCCCCCC(=O)OCCCCCC`: the result in assay [1] and in [3] was inactive. Besides, the Potency result in assay [12], in assay [4], in assay [14], in assay [5], in assay [6] and in assay [7] was “inactive” each time. Also, the Potency entry in assay [8], in assay [9] and in assay [10] was “inactive” throughout.

Source of the values: PubChem BioAssay (Tox21).
